SKKanGAS inh – blocks kanamycin growth of S. pyogenes SKKanGAS strain; BacTiter-Glo, 6 h; inhibition, % at 7.5 µM; hit rate 1.3% among 300,000;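 active = mean replicate score, as percent of positive control median, at least 50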;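 note: strain carries kanamycin resistance gene driven by streptokinase promoter and grows in 40 µg/ml kanamycin; loss of luminescence reflects streptokinase promoter inhibition or plain growth inhibition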
NALP1 inh – inhibitors of NALP1 inflammasome in yeast; inhibition, % at 10 µM; hit rate 0.61% among 280,000; S. cerevisiae NALP1/ASC/caspase-1 growth, X-gal OD620, 72 h; AID 2071; in the data active = inhibition mostly above about 24%, no sharp cut-off; inactive = mostly below about 32%
tim23-1 inh – tim23-1 yeast growth inhibition. hit rate 1.3% among 330,000. inhibition, % at 20 µM. S. cerevisiae tim23-1 growth, BacTiter-Glo luminescence, 24 h;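 active = growth inhibition of the mutant yeast at or above 50%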;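 note: temperature-sensitive mutant grown at 25 °C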
TIM10 inh – growth inhibitors of TIM10 yeast strain. inhibition, % at 10 µM. hit rate 1.4% among 330,000. S. cerevisiae TIM10 strain growth, BacTiter-Glo luminescence, 24 h;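 active = inhibition of 40% or more at the single tested concentration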;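 note: wild-type TIM10 isogenic control strain grown at permissive 25 °C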
tim10-1 inh – growth inhibitors of tim10-1 mutant yeast; inhibition, % at 20 µM; AID 463190; hit rate 2.2% among 330,000; S. cerevisiae tim10-1 ts strain growth, BacTiter-Glo, 24 h;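 active = inhibition of at least 40%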;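 note: mutant grown at 25 °C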
PfHsp90 yeast 2 – inhibits growth of yeast expressing Plasmodium falciparum Hsp90; AID 504621; hit rate 0.32% among 310,000; S. cerevisiae expressing PfHsp90, BacTiter-Glo ATP, 48 h; yeast lacking PDR1 and PDR3 efflux regulators; inhibition, % at 9.4 µM;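 active = every replicate shows inhibition above about 80%, whatever the replicate mean, limit read from the data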
Of the large screens only hits and unclear results are named; the others gave an inactive call. Hits are enriched below; roughly 4.8% of the tested compounds scored in any of these assays.

N#Cc1cc2c(nc1S(=O)(=O)Cc1ccccc1)CCCC2	none
Cc1nn(-c2ccccc2)c2[nH]c(=O)cc(C(F)(F)F)c12	NALP1 inh 38
Cc1ccc(/C(=N/Nc2nc3ccccc3s2)C2=C(O)c3ccccc3C2=O)cc1	SKKanGAS inh 57
CC1C(=O)CC(c2ccccc2)N(C)C1c1ccccc1 (stereo not drawn)	none
CCC(Oc1ccccc1)C(=O)Nc1nnc(C(F)(F)F)s1 (stereo not drawn)	none (no result: SKKanGAS inh)
CCOc1ccc(CCNC(=O)CCNS(=O)(=O)c2ccc(Br)cc2)cc1OCC	none
Cn1c(-c2c(N)n(C3CCCC3)c3nc4ccccc4nc23)nc2ccccc21	SKKanGAS inh 102 (no result: PfHsp90 yeast 2)
CC1(C)N=C(C(=O)c2ccccc2)N(O)C1(C)O (stereo not drawn)	NALP1 inh 33.1
Cc1nc(NCCc2ccc(F)cc2)c2nnn(Cc3ccccc3)c2n1	none
O=C1c2ccccc2CCCC12N=NCC2c1cccc2ccccc12 (stereo not drawn)	SKKanGAS inh 50
Cc1ccc(C2CC(c3cccs3)=NN2C(=O)CSc2nc(=O)n3ccc(C)cc3n2)cc1 (stereo not drawn)	none (no result: NALP1 inh)
Cc1cc(C(F)(F)F)c2c(n1)sc1c(O)cc(=O)[nH]c12	SKKanGAS inh 50
COCCCNCC1C(Oc2ccc(Cl)cc2)C(=O)N1c1ccccc1C (stereo not drawn)	none
CCC(=O)N1N=C(c2c(O)n(C)c(=O)n(C)c2=O)CC1c1ccccc1 (stereo not drawn)	SKKanGAS inh 75
CSc1ccc(CN2CCN(C(C)C)C(CCO)C2)cc1 (stereo not drawn)	none
CC(C)c1ccc(NC2CCCN(C(=O)c3ccnn3C)C2)cc1 (stereo not drawn)	none
COCC(=O)NNC(=O)c1ccccc1OC	none
O=C(O)CC(C(=O)NC1CCCCC1)C1CCCO1 (stereo not drawn)	none
CCc1c(C2(O)CCCCC2)[nH]c2ccc(C(F)(F)F)cc12	SKKanGAS inh 69
Cc1cc(N(C)C)ccc1N=Nc1ccc2ncccc2c1	SKKanGAS inh 54
Cc1ccccc1NC(=O)CSc1nc2c(c(-c3ccco3)c1C#N)CCCC2	none
O=C(Nc1cc(Sc2ccccn2)cc([N+](=O)[O-])c1)c1ccc(Cl)cc1	none
COc1cc(C(=O)NNC(=O)Cc2ccc(S(=O)(=O)N3CCOCC3)s2)cc(OC)c1OC	none
O=C(Cc1ccc(S(=O)(=O)N2CCCC2)s1)Nc1nc2c(s1)CCCC2	SKKanGAS inh 62 (no result: PfHsp90 yeast 2)
Fc1ccc(C2CC(c3ccccc3)n3ncnc3N2)cc1 (stereo not drawn)	none
CC(C)CC(=O)NC(NC(=S)Nc1sc2c(c1C#N)CCCC2)C(Cl)(Cl)Cl (stereo not drawn)	SKKanGAS inh 56 (no result: PfHsp90 yeast 2)
Cc1cc(/C=c2\sc3nc4ccccc4n3c2=O)c(C)n1-c1ccc(C(=O)O)cc1	PfHsp90 yeast 2 112 (no result: tim23-1 inh, TIM10 inh, tim10-1 inh)
O=C(N/N=C/c1cc([N+](=O)[O-])ccc1O)c1c[nH]c2ccccc12	SKKanGAS inh 66 (no result: NALP1 inh)
O=C1NC(=O)/C(=C\c2ccc(OCc3ccccc3)cc2)S1	SKKanGAS inh 54.7
CN1CCN(c2c(F)cc3c(=O)c(C(=O)O)cn4c3c2OCN4C)CC1	SKKanGAS inh 104
CCn1cc(C(=O)NCc2ccc(Cl)cc2)c(=O)c2cc(S(=O)(=O)N(C)C)ccc21	none
Cn1c(-c2c(N)n(CCc3ccccc3)c3nc4ccccc4nc23)nc2ccccc21	SKKanGAS inh 104
NS(=O)(=O)c1ccc(CCNC(=O)NC2(C(F)(F)F)Oc3ccccc3O2)cc1	none
COC(=O)NN1C(=O)C(c2ccccc2)=C(c2ccc(Cl)cc2)C1=O	none (no result: NALP1 inh)
Cn1c(SCC(=O)NCC2CCCO2)nc2scc(-c3ccccc3)c2c1=O (stereo not drawn)	none (no result: SKKanGAS inh, NALP1 inh)
Cc1cccc(N2C(=O)CC(Sc3nc(C)cc(C)n3)C2=O)c1 (stereo not drawn)	none
CC1(C)CC(c2nc(-c3ccc(Cl)cc3)cs2)CCS1 (stereo not drawn)	SKKanGAS inh 65
Cn1c(-c2nonc2N)nc2ccccc21	NALP1 inh 28.9
CN(C)CCCN(C(=O)c1ccc2c(c1)CCCC2)c1nc2ccc(F)cc2s1	NALP1 inh 47
COc1cc(C(=O)NS(=O)(=O)c2ccccc2C)ccc1Cc1cn(C)c2ccc(NC(=O)OC3CCCC3)cc12	SKKanGAS inh 68 (no result: PfHsp90 yeast 2)
O=C(CN1C(=O)COc2ccc(S(=O)(=O)N3CCCCC3)cc21)NCc1ccc(F)cc1	SKKanGAS inh 103.4
COc1ccc(CN2CCNC(=O)C2CC(=O)NCCC2=CCCCC2)cc1OC (stereo not drawn)	none
COCc1cc(=O)[nH]c(Nc2nc3ccccc3o2)n1	SKKanGAS inh 53
CCCCC[n+]1ccn(C2=C([O-])c3ccccc3C(=O)/C2=N\S(=O)(=O)c2ccccc2)c1	SKKanGAS inh 73.7
CCN=C1SC(CC(=O)NCc2ccccc2)C(=O)N1CC (stereo not drawn)	none
O=C(O)c1ccc(N/N=C/c2ccc(-c3ccccc3)cc2)cc1	PfHsp90 yeast 2 97.6 (no result: tim23-1 inh, TIM10 inh, tim10-1 inh)
O=C1C=C(NCC2CCCO2)CC(c2ccccc2)C1 (stereo not drawn)	none (no result: tim23-1 inh, TIM10 inh, tim10-1 inh)
CC(=NCc1ccco1)c1c(C)[nH]n(-c2nc3ccccc3s2)c1=O	none
CCN(CC)S(=O)(=O)c1cccc(C(=O)NCC(c2ccccc2)N(C)C)c1 (stereo not drawn)	PfHsp90 yeast 2 107
COc1cc(/C=C2\S/C(=N/S(=O)(=O)c3ccccc3)NC2=O)c([N+](=O)[O-])cc1OC	SKKanGAS inh 68
COc1ccc(C(=O)CCN2CCCC(C)C2)cc1 (stereo not drawn)	none
Cc1cc(Cl)ccc1OC(C)C(=O)Nc1ccc(S(=O)(=O)Nc2cnc3ccccc3n2)cc1 (stereo not drawn)	SKKanGAS inh 67 (no result: PfHsp90 yeast 2)
O=C(OCC(=O)N(C1CCCCC1)C1CCCCC1)c1cnccn1	none
Cc1ccc(S(=O)(=O)NCC2(c3ccccc3)CCN(C)CC2)cc1	none
CN1CCN(Cc2nc3ccccc3c(=O)n2Cc2nc(-c3cccc([N+](=O)[O-])c3)cs2)CC1	NALP1 inh 34 (no result: SKKanGAS inh)
Cc1ccc2c(c1)NC(=O)[C@@]1(C)[C@@H](c3ccccc3)[C@H]3COc4ccccc4[C@@H]3N1C2=O	none (no result: SKKanGAS inh, NALP1 inh)
COc1ccccc1NS(=O)(=O)c1cc2c3c(c1)CC(=O)N3CCC2	none
O=[N+]([O-])c1ccc(-c2cnc(SC(c3ccccc3)c3ccccc3)[nH]2)cc1	SKKanGAS inh 62
CSc1cccc(-c2nnc(NC(=O)c3cccc(N4C(=O)CCC4=O)c3)o2)c1	SKKanGAS inh 85 (no result: NALP1 inh)
O=C(N/N=C/c1ccc(F)cc1)c1ccccc1	SKKanGAS inh inconclusive, NALP1 inh 31.9
CCN(CC)c1ccc(/C=N/Nc2nc3ccccc3[nH]2)cc1	SKKanGAS inh 95.5 (no result: tim23-1 inh, TIM10 inh, tim10-1 inh, PfHsp90 yeast 2)
CN(Cc1ccc(OC(F)F)cc1)Cc1nc2c(Br)cc(Br)cc2c(=O)[nH]1	SKKanGAS inh 62
Clc1ccc(-c2nc(-c3ccccn3)no2)cc1Cl	NALP1 inh 32
O=C(NCc1ccccc1)c1cc(=O)[nH]c2ccccc12	none
Cc1ncc(CO)c(/C=N/NC(=O)c2cc3c(s2)CCCC3)c1O	none
Cc1cc(C)c(S(C)(=O)=O)c(Oc2ccc(C(C)(C)C)cc2)n1	NALP1 inh 30

High-throughput results deposited in PubChem BioAssay by several laboratories.
